Activity calls are given as the source filed them. How the calls were made is not given here.

Chain of Dual specificity protein kinase CLK1 (Homo sapiens) (P49759 whole entry, looked up): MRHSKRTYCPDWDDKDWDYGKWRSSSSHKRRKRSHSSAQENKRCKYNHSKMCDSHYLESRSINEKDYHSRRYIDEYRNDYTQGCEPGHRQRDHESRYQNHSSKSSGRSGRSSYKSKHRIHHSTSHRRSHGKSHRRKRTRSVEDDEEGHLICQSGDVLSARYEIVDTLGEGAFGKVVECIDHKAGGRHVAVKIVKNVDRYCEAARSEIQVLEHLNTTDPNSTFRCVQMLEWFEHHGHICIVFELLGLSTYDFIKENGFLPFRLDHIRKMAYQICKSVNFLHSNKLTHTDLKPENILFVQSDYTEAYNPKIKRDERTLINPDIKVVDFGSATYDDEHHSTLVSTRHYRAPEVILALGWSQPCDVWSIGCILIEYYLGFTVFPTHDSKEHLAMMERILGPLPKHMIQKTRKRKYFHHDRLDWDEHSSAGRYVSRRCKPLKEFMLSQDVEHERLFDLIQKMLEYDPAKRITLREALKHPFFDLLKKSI

One assay has as its target Dual specificity protein kinase CLK1 (Homo sapiens) (UniProt P49759). Briefly: ligand-induced CLK1 melting temperature shift – biophysical, recombinant human kinase, DSF (AID 382). As to conditions: Recombinant CLK1, thermal shift (DSF), at 10 µM, protein 2 µM, buffer 10 mM HEPES, pH 7.5, NaCl 150 mM, with 50 mM Arg/Glu, stronger effect = higher value.
For `Nc1ncnc2c1c(I)cn2[C@@H]1O[C@H](CO)C(O)C1O` (stereo not given in full), the Tm shift was 5.2 Celsius (active).
With `Cn1cc(/C=C2\C(=O)Nc3ccc(S(N)(=O)=O)cc32)c2ccccc21`, the Tm shift is 3.6 Celsius (active).
Same read-out and setting: then `CN(C)S(O)(O)c1ccc2c(c1)/C(=C/c1cc3c([nH]1)CCCC3)C(=O)N2`, with 4.8 Celsius (active).
Still for that read-out and setting: to `NC1=N/C(=C2/CCNC(=O)c3[nH]c(Br)cc32)C(=O)N1` belongs 4.4 Celsius (active).
Consider `CC(C)n1cnc2c(Nc3cccc(Cl)c3)nc(NCCO)nc21`, for which the Tm shift is 4.6 Celsius (active).
The same measure, in the same setting: then `CN(C)CCCn1cc(C2=C(c3c[nH]c4ccccc34)C(=O)NC2=O)c2ccccc21`, with 4.4 Celsius (active).

The same assay, now with this note: Recombinant CLK1, thermal shift (DSF), measured here: replicate experiment 2, at 10 µM, run 2, protein 2 µM, buffer 10 mM HEPES, NaCl 150 mM, stronger effect = higher value.
Turning to `O=c1c(O)c(-c2ccc(O)c(O)c2)oc2cc(O)cc(O)c12`, the Tm shift was found to be 6 Celsius.
On the same count and under the same terms, to `CC1N=C2SC=CN2C(=O)C1CCN1CCC(=C(c2ccccc2)c2ccc(F)cc2)CC1` (stereo not given) belongs 3.6 Celsius; to `COC(=O)c1cnc2oc3ccc(O)cc3c2c1-c1ccccc1`, 3.9 Celsius.
The same measure, in the same setting: then `O=C1c2ccccc2-c2n[nH]c3cccc1c23`, with 3.2 Celsius.

For the origin of these results see PubChem BioAssay AID382 (SGCOxCompounds, 2006).
